# This is one part of a sample in which the strongest signals are shown more often than they occur.
# Experiments:
# Test in all cases: glycan array binding signal (z-score within array); higher = stronger binding
# Conditions in all cases: glycan notation: IUPAC condensed, linker removed
# [1] = target: GalNAc(a1-3)GalNAc(b1-3)Gal(a1-4)Gal(b1-4)GlcNAc
# Summary of the method: (§1)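 From the Consortium for Functional Glycomics database, 3228 arrays were curated, keeping only those whose protein sequence was available. Binding is given as a within-array Z-score averaged across arrays sharing a protein sequence and across linkers. Negative Z-scores can be read as non-binding.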
# [2] = target: GalNAc(b1-3)GlcNAc
# Summary of the method: as §1
# [3] = target: GalNAc6S(b1-4)GlcNAc
# Summary of the method: as §1
# [4] = target: GlcA(b1-3)GlcNAc
# Summary of the method: as §1
# [5] = target: GlcNAc(b1-2)Man(a1-3)[GlcNAc(b1-2)Man(a1-6)]Man(b1-4)GlcNAc(b1-4)GlcNAc
# Summary of the method: as §1
# [6] = target: GlcNAc(b1-3)Gal(b1-4)GlcNAc(b1-3)Gal(b1-4)GlcNAc
# Summary of the method: as §1
# [7] = target: GlcNAc(b1-3)Gal(b1-4)GlcNAc(b1-3)Gal(b1-4)GlcNAc(b1-3)Gal(b1-4)GlcNAc(b1-3)Gal(b1-4)GlcNAc(b1-2)Man(a1-3)[GlcNAc(b1-3)Gal(b1-4)GlcNAc(b1-3)Gal(b1-4)GlcNAc(b1-3)Gal(b1-4)GlcNAc(b1-3)Gal(b1-4)GlcNAc(b1-2)Man(a1-6)]Man(b1-4)GlcNAc(b1-4)GlcNAc
# Summary of the method: as §1
# [8] = target: Kdn(a2-6)Gal(b1-4)GlcNAc
# Summary of the method: as §1
# [9] = target: Man(a1-2)Man(a1-3)Man
# Summary of the method: as §1
# [10] = target: Man(a1-3)[Man(a1-6)]Man(a1-6)[Man(a1-2)Man(a1-3)]Man(b1-4)GlcNAc(b1-4)GlcNAc
# Summary of the method: as §1
# [11] = target: Neu5Ac(a2-3)Gal(b1-3)GalNAc(b1-3)Gal(a1-4)Gal(b1-4)Glc
# Summary of the method: as §1
# [12] = target: Neu5Ac(a2-3)Gal(b1-3)GlcNAc(b1-4)Gal(b1-4)Glc
# Summary of the method: as §1
# [13] = target: Neu5Ac(a2-3)Gal(b1-4)GlcNAc(b1-2)Man(a1-3)[Neu5Ac(a2-6)Gal(b1-4)GlcNAc(b1-2)Man(a1-6)]Man(b1-4)GlcNAc(b1-4)GlcNAc
# Summary of the method: as §1
# [14] = target: Neu5Ac(a2-3)Gal(b1-4)GlcNAc(b1-3)Gal(b1-3)GlcNAc
# Summary of the method: as §1
# [15] = target: Neu5Ac(a2-3)Gal(b1-4)GlcNAc(b1-3)Gal(b1-4)GlcNAc(b1-3)Gal(b1-4)GlcNAc
# Summary of the method: as §1
# [16] = target: Neu5Ac(a2-3)Gal(b1-4)[Fuc(a1-3)]GlcNAc(b1-3)Gal(b1-4)[Fuc(a1-3)]GlcNAc(b1-3)Gal(b1-4)[Fuc(a1-3)]GlcNAc
# Summary of the method: as §1
# [17] = target: Neu5Ac(a2-3)Gal6S(b1-4)GlcNAc
# Summary of the method: as §1
# [18] = target: Neu5Ac(a2-3)Gal6S(b1-4)[Fuc(a1-3)]GlcNAc
# Summary of the method: as §1
# [19] = target: Neu5Ac(a2-3)GalNAc(b1-4)GlcNAc
# Summary of the method: as §1
# [20] = target: Neu5Ac(a2-6)Gal(b1-4)GlcNAc(b1-2)Man(a1-3)[Neu5Ac(a2-3)Gal(b1-4)GlcNAc(b1-2)Man(a1-6)]Man(b1-4)GlcNAc(b1-4)GlcNAc
# Summary of the method: as §1
# [21] = target: Neu5Ac(a2-6)Gal(b1-4)GlcNAc(b1-2)Man(a1-3)[Neu5Ac(a2-6)Gal(b1-4)GlcNAc(b1-2)Man(a1-6)]Man(b1-4)GlcNAc(b1-4)GlcNAc
# Summary of the method: as §1
# [22] = target: Neu5Ac(a2-6)Gal(b1-4)GlcNAc(b1-3)Gal(b1-4)GlcNAc(b1-6)[Gal(b1-3)]GalNAc
# Summary of the method: as §1
# [23] = target: Neu5Ac(a2-6)Gal(b1-4)GlcNAc(b1-3)Gal(b1-4)[Fuc(a1-3)]GlcNAc(b1-3)Gal(b1-4)[Fuc(a1-3)]GlcNAc
# Summary of the method: as §1
# [24] = target: Neu5Ac(a2-6)Gal(b1-4)GlcNAc6S
# Summary of the method: as §1
# [25] = target: Neu5Ac(a2-8)Neu5Ac(a2-3)Gal(b1-3)GalNAc(b1-4)[Neu5Ac(a2-8)Neu5Ac(a2-3)]Gal(b1-4)Glc
# Summary of the method: as §1
# [26] = target: Neu5Ac(a2-8)Neu5Ac(a2-3)[GalNAc(b1-4)]Gal(b1-4)Glc
# Summary of the method: as §1
# [27] = target: Neu5Ac(a2-8)Neu5Ac(a2-8)Neu5Ac
# Summary of the method: as §1
# [28] = target: Neu5Ac(b2-6)GalNAc
# Summary of the method: as §1
# [29] = target: Neu5Gc(a2-3)Gal(b1-4)Glc
# Summary of the method: as §1
# [30] = target: Neu5Gc(b2-6)Gal(b1-4)GlcNAc
# Summary of the method: as §1
binder,measurement,setting,value
TAL6-6LysM (Trichoderma atroviride) (protein) AASKLGVPQPAQRDQVNCQLYAVQPNDNCIDISSKNNITYAQLLSWNPSLSSTCSNLASLNSSSICVSNPKGTFSISSNTVGATDIATTTAPVPSPTLDQTTSRCAKYYQVSDGDDCSHLTAQFAITLKDFIFLNSEVWQNCTNLELGYYYCVEPVGYISTYPGYLPTATTKPFNQTSATSLPYDGDPWARFSSNSSVIPIANGTRVDCYSYVYVKNLTENLFADCWNMASMYEITREELVLWNPSLGNDGSSGSNLSGAEASQVASSIAIPTTAPSSITTNLYTYPCTVAANISYCVALVSSTGALPTNTAPPGPHASGEISNCTAWFAPEAYDTCKSILDIFEMSFANFYKMNPSVGPDCSGLAVGTNYCVSTYPNGEDPNDDWDGDDSIPSISPTGIITPTPTQSGMVSNCNKFYDVHSNDGCSAIASSQHVDLSSLYKWNPAIKTDCSGLQASVYVCIGILTTSMSTTSKLPTTTSKPSTTSKPPTGITTPTPTQSGMVKNCNKFYDVHSGDGCSAIASSQKVNLSSFYLWNPAVKTDCSGLQASVFVCIGTLTTSMSTTTSKLPTTTSKPSTTSKPPTGIITPTPTQNGMVKNCNKFYDVHSGDGCSAIASSQKVNLSSFYLWNPAVKTDCSGLQASVFVCVGTATTTTAAGITTPTPTQSGMVSGCNKFYDVHAGDGCSAIASSQKIALSSLYKWNPAVKTDCSGLQASVYICIGVGNAAAARVTGAAASFLEQKLISEEDLNSAVDHHHHHH,glycan array binding signal (z-score),[1],-0.794
same,glycan array binding signal (z-score),[2],-0.241
same,glycan array binding signal (z-score),[3],0.157
same,glycan array binding signal (z-score),[4],1.11
same,glycan array binding signal (z-score),[5],0.42
same,glycan array binding signal (z-score),[6],0.291
same,glycan array binding signal (z-score),[7],-0.734
same,glycan array binding signal (z-score),[8],2.71
same,glycan array binding signal (z-score),[9],-0.128
same,glycan array binding signal (z-score),[10],2.52
same,glycan array binding signal (z-score),[11],-0.741
same,glycan array binding signal (z-score),[12],0.273
same,glycan array binding signal (z-score),[13],-0.683
same,glycan array binding signal (z-score),[14],-0.147
same,glycan array binding signal (z-score),[15],1.76
same,glycan array binding signal (z-score),[16],0.058
same,glycan array binding signal (z-score),[17],0.428
same,glycan array binding signal (z-score),[18],-1.04
same,glycan array binding signal (z-score),[19],-0.545
same,glycan array binding signal (z-score),[20],-0.013
same,glycan array binding signal (z-score),[21],0.076
same,glycan array binding signal (z-score),[22],-0.387
same,glycan array binding signal (z-score),[23],2.13
same,glycan array binding signal (z-score),[24],0.283
same,glycan array binding signal (z-score),[25],0.052
same,glycan array binding signal (z-score),[26],2.17
same,glycan array binding signal (z-score),[27],-0.139
same,glycan array binding signal (z-score),[28],-0.369
same,glycan array binding signal (z-score),[29],-1.25
same,glycan array binding signal (z-score),[30],0.217

# — the supplement of paper PMC8728848
